Experimental data: ChEMBL document CHEMBL2218924, “A broad activity screen in support of a chemogenomic map for kinase signalling research and drug discovery” (Biochem J, 2013)

Each molecule was assayed against Platelet-derived growth factor receptor beta (Homo sapiens) (UniProt P09619). Conditions: at 1 µM.
Sequence of Platelet-derived growth factor receptor beta (Homo sapiens) (P09619 whole entry): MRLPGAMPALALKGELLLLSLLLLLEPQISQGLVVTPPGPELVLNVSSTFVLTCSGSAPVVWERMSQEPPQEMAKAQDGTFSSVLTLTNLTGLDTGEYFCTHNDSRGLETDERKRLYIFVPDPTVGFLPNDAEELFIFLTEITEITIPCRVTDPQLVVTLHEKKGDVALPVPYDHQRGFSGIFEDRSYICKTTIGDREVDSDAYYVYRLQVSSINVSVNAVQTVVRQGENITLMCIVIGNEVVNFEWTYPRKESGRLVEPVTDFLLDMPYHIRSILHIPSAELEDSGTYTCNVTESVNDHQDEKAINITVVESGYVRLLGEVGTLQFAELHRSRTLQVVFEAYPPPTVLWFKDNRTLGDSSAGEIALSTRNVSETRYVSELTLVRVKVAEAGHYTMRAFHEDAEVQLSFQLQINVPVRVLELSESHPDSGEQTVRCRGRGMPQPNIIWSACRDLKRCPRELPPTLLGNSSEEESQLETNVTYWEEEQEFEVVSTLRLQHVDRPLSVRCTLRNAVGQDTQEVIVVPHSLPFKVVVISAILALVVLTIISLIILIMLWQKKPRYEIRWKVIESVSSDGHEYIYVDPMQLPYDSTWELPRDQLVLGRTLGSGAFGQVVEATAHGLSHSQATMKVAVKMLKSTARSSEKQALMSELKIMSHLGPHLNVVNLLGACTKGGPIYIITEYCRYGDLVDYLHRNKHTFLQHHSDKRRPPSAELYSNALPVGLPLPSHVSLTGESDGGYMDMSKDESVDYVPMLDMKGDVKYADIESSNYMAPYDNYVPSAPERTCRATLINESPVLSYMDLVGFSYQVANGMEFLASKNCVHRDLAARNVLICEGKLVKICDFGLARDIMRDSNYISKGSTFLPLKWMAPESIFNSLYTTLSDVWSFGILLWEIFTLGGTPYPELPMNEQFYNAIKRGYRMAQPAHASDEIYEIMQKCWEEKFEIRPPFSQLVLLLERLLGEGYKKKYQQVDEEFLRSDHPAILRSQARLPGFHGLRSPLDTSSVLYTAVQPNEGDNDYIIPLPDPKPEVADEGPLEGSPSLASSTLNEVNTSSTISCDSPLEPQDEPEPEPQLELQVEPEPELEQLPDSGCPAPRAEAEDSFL

Row | Compound | residual activity
1 | O=c1c(-c2ccc(F)cc2)c(-c2ccncc2)[nH]n1-c1ccc(Cl)cc1 | 100%
2 | COc1ccc(CNC(=O)Nc2ncc([N+](=O)[O-])s2)cc1 | 101%
3 | CC(C)c1nn(-c2c(Cl)cccc2Cl)c2nc(Cc3ccc(OCCO)cc3)[nH]c(=O)c12 | 103%
4 | O=c1cc(N2CCNCC2)oc2c(-c3ccccc3)cccc12 | 99%
5 | O=c1cc(N2CCOCC2)oc2c1ccc1ccccc12 | 98%
6 | COc1cc2nccc(Oc3ccc(NC(=O)Nc4cc(C)on4)c(Cl)c3)c2cc1OC | 13%
7 | O=C(Nc1nc2ccccc2n1CCN1CCOCC1)c1cccc([N+](=O)[O-])c1 | 104%
8 | O=C(NC(NC(=S)Nc1ccc(F)c([N+](=O)[O-])c1)C(Cl)(Cl)Cl)C(c1ccccc1)c1ccccc1 (stereo unspecified) | 97%
9 | Nc1nc(Nc2ccc(S(N)(=O)=O)cc2)nn1C(=O)c1c(F)cccc1F | 108%
10 | O=C1C(Cl)=C(N2C(=O)CCC2=O)C(=O)c2ccccc21 | 95%
11 | Fc1ccc(-c2nc3n(c2-c2ccncc2)CCS3)cc1 | 123%

The molecules below were run against Platelet-derived growth factor receptor beta (Homo sapiens) (UniProt P09619). Conditions: at 10 µM.

Row | Compound | residual activity
12 | O=c1c(-c2ccc(F)cc2)c(-c2ccncc2)[nH]n1-c1ccc(Cl)cc1 | 99%
13 | COc1ccc(CNC(=O)Nc2ncc([N+](=O)[O-])s2)cc1 | 100%
14 | CC(C)c1nn(-c2c(Cl)cccc2Cl)c2nc(Cc3ccc(OCCO)cc3)[nH]c(=O)c12 | 105%
15 | O=c1cc(N2CCNCC2)oc2c(-c3ccccc3)cccc12 | 88%
16 | COc1cc2nccc(Oc3ccc(NC(=O)Nc4cc(C)on4)c(Cl)c3)c2cc1OC | 2%
17 | O=C(Nc1nc2ccccc2n1CCN1CCOCC1)c1cccc([N+](=O)[O-])c1 | 81%
18 | N#Cc1c(NC(=O)c2cccc3ccccc23)sc2c1CCCC2 | 92%
19 | O=C(NC(NC(=S)Nc1ccc(F)c([N+](=O)[O-])c1)C(Cl)(Cl)Cl)C(c1ccccc1)c1ccccc1 (stereo unspecified) | 96%
20 | Nc1nc(Nc2ccc(S(N)(=O)=O)cc2)nn1C(=O)c1c(F)cccc1F | 82%
21 | O=C1C(Cl)=C(N2C(=O)CCC2=O)C(=O)c2ccccc21 | 93%
22 | O=C1NC(=O)C(c2cn(CCCO)c3ncccc23)=C1c1cnccn1 | 96%
23 | CN([C@@H](Cc1ccc(OS(=O)(=O)c2cccc3cnccc23)cc1)C(=O)N1CCN(c2ccccc2)CC1)S(=O)(=O)c1cccc2cnccc12 | 98%
24 | CC(C)[C@H](CO)Nc1nc(Nc2cc(N)cc(Cl)c2)c2ncn(C(C)C)c2n1 | 92%
25 | NC(=O)c1ccc(-c2nc(-c3ccc4c(c3)OCCO4)c(-c3ccccn3)[nH]2)cc1 | 75%
26 | Fc1ccc(-c2nc3n(c2-c2ccncc2)CCS3)cc1 | 128%
